An excerpt weighted towards active compounds, which were near 1.6% of everything screened.
RXFP1 antagonist: qHTS Assay for Antagonists of the Relaxin Receptor RXFP1. activity change, negative = inhibition, % at 57.5 µM. AID 1259400, 2018. actives 0.59% (n = 350,000). HEK293-RXFP1, relaxin-stimulated cAMP HTRF, 30 min; stronger effect = lower value;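 active = activity change of -60% or lower, but not beyond a set lower limit; inconclusive = change between -60% and -40%, or beyond the set limit; inactive = change above -40%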; note: % is set by controls: 0 for no effect and ±100 for the full control effect
Target sequence (Q9HBX9 whole entry, looked up): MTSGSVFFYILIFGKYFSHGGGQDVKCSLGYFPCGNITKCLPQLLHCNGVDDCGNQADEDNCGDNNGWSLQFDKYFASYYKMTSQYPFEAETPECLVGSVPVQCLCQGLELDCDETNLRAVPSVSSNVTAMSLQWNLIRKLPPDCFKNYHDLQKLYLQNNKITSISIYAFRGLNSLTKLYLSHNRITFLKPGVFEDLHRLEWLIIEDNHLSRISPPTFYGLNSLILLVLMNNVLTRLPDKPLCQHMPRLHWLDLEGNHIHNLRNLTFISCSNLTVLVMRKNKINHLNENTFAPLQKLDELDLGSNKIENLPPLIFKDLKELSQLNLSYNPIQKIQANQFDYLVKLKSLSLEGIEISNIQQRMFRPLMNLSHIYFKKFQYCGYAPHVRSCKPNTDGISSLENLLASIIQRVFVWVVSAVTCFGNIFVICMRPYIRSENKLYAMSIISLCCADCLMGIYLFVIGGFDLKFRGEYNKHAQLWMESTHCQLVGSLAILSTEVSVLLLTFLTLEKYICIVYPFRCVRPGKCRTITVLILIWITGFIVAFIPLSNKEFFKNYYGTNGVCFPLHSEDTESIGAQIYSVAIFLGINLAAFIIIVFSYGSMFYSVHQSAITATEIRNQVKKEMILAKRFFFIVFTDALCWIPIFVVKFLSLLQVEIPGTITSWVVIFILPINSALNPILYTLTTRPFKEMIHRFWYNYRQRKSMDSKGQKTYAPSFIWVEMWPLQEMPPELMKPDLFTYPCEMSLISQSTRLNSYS
Coupling enz: qHTS Assay for Inhibitors of Fructose-1,6-bisphosphate Aldolase from Giardia Lamblia: Coupling assay counterscreen; actives 0.67% (n = 290,000); coupling enzyme system counterscreen, AmpLite Red fluorescence; AID 2472, 2010; activity change, negative = inhibition, % at 58.2 µM, hits read low; in the data active = activity change below about -30%; note: % is set by controls: 0 for no effect and ±100 for the full control effect
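Fluorescence at 525 nm excitation and 598 nm emission measured inhibition of the coupled detection system without aldolase. Compounds (at 57.5 uM final) were preincubated 10 min at room temperature with coupling enzyme reagent before a 20 min substrate/AmpLite Red step.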
Giardia killer: Small Molecules that selectively kill Giardia lamblia: qHTS; Giardia lamblia trophozoite viability; AID 540267, 2011; actives 0.15% (n = 340,000); activity change, % at 7.66 µM, hits read low; in the data active = activity change below about -80%; inconclusive = between about -30% and that limit;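 note: parasites exposed to compound for two days anaerobically before the ATP read; % is set by controls: 0 for no effect and ±100 for the full control effect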
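Luminescent ATP signal served as the viability read-out, measured 15-30 min after adding ATP detection reagent to trophozoites that had been incubated with compounds for 48 hrs at 37 deg C anaerobically at 100 cells/well.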
gsp antagonist: qHTS for Antagonists of gsp, the Etiologic Mutation Responsible for Fibrous Dysplasia/McCune-Albright Syndrome: qHTS; gsp-mutant cells, cAMP HTRF, 30 min; actives 0.4% (n = 340,000); Potency, µM (highest dose often 76.9 µM), for the others: at the top dose activity change, negative = inhibition, hits mostly inhibitors; AID 624288, 2012; calls by dose curve; cell line not stated here;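 note: intracellular cAMP measured with PDE inhibitor Ro 20-1724 present during compound exposure; potency is the fitted concentration of half-maximal effect; % is set by controls: 0 for no effect and ±100 for the full control effect; nearly all actives have a fitted effect of over 65% in size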
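HTRF cAMP measurement after 30 min RT detection following 30 min, 37C compound treatment alongside […] (added as 300 uM solution) in G418-selected cells seeded at 2000/well and grown 16–24 h.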
RXFP1 ag: qHTS Assay for Agonists of the Relaxin Receptor RXFP1; AID 2676, 2010; HEK293T-RXFP1 cAMP TR-FRET, 30 min; response scale: percent of porcine relaxin response, buffer zero; Potency, µM (doses to about 57.5 µM), without a hit: top-dose activation, hits mostly activators; actives 0.3% (n = 370,000); Relaxin receptor 1 (Homo sapiens), Q9HBX9; active = well fitted activation curve with a large enough effect; inconclusive = small, poorly fitted or top-dose-only effect; note: potency is the fitted concentration of half-maximal effect; % is set by controls: 0 for no effect and ±100 for the full control effect; nearly all actives have a fitted effect of over 60% in size
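Agonist response is measured as cAMP accumulation in an RXFP1-transfected HEK293T line under PDE4 inhibition. Values are scaled between buffer-only and 29 nM porcine relaxin, and EC50s come from standard Hill equation fits.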
gsp ag: qHTS for Agonist of gsp, the Etiologic Mutation Responsible for Fibrous Dysplasia/McCune-Albright Syndrome: qHTS; gsp mutant cells, cAMP HTRF, 30 min; Potency, µM (series often up to 76.9 µM), without a hit: at the highest dose activation (cAMP increase), hits mostly activators; actives 0.13% (n = 340,000); AID 624287, 2012; active = well fitted activation curve with a large enough effect; inconclusive = small, poorly fitted or top-dose-only effect, or another doubt; inactive = no such curve, though single readings can be large or run the other way; cell line not stated here;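 note: phosphodiesterase inhibitor Ro 20-1724 added with compounds to block cAMP breakdown; potency is the fitted concentration of half-maximal effect; nearly all actives have a fitted effect of over 60% in size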
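Cells stably selected in G418 were plated at 2000/well, grown 16-24 hr, then given compounds in DMSO with the PDE inhibitor […] (300 uM solution added) for 30 min at 37C; cAMP was read by HTRF.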
Numbers without * were called inactive; ? = inconclusive; · = no result given; ! = not active in a repeat; [ ] = dose if it differs, or a comment.

SMILES	RXFP1 antagonist	Coupling enz	Giardia killer	gsp antagonist	RXFP1 ag	gsp ag
CC(C)=NO[C@@H](C)CN1CCCCc2nc(C)c(C)cc21	·	1.1	·	·	·	·
COc1ccc2nnc(-c3ccccc3)n2n1	6.4	0.1	20.9	15.6%	15.4%	15.8µM*
Cc1sc2nc(SCC(=O)NCc3ccco3)n(C)c(=O)c2c1C	6.8	2.7	2.0	0.6%	4.0%	-29.2%
CC1(C(=O)Nc2cccc(-n3cnnn3)c2)Cc2ccccc2C(=O)O1 (stereo not given)	-5.1	·	5.5	-3.4%	·	2.2%
COc1ccc(Cl)cc1NC(=O)c1c(NCc2ccc(C)o2)sc2c1CCCC2	-61.3*	·	·	·	0.7%	·
Cc1cccc(N=C2NC(=O)/C(=C/C=C/c3ccco3)S2)c1C	-76.9*	0.2	0.7	-6.8%	0.9%	0.0%
C[C@@]12C(=O)OC(=O)[C@]1(C)C1CCC2O1	-14.9	·	-94.1*	1.6%	2.0%	·
C=CC1=C2C=C(C3CC3)N(Cc3ccc4c(c3)OCO4)C=C2C(=O)C(C)(OC(=O)c2ccco2)C1=O (stereo not given)	·	-5.6	·	·	·	·
CCc1cnc2c(c1SCc1c(F)cccc1Cl)c(=O)n(C)c(=O)n2C	3.4	·	·	·	1.5%	·
CCCc1nnc(NC(=O)c2nc(S(=O)(=O)Cc3cccc(C)c3)ncc2Cl)s1	-36.5	·	22.1	28.2µM*	-1.1%	9.1%
Cn1nc(C(F)(F)F)c(-c2ccc(F)cc2)c1NC(=O)c1ccco1	-19.5	9.1	-0.2	10.0%	-3.5%	-19.3%
O=C(CSc1n[nH]c(=O)n1C1CC1)Nc1ccc(F)c(Cl)c1	-78.2*	·	-8.7	-1.2%	·	22.6%
O=C(c1ccc(C#Cc2ccccc2)o1)N1CCN(c2ccccn2)CC1	13.4	-0.5	9.5	35.5µM*	4.8%	-15.1%
CCOC(=O)c1c(C)[nH]c(C(=O)COC(=O)CNS(=O)(=O)c2ccc(C)cc2)c1C	-10.1	·	2.3	31.6µM*	2.3%	-17.2%
COCc1[nH]nc2c1C(c1c(F)cccc1Cl)C(C#N)=C(N)O2 (stereo not given)	3.2	-38.8*	23.0	5.5%[15.4 µM]	0.5%	-17.2%
O=C(c1ccc(COc2ccccc2Br)o1)N1CCN(c2ccccn2)CC1	-21.6	0.6	-1.5	-8.7%	6.1%	-8.6%
Cc1ccc(-n2c(C)c(C)c3c(NCCO)ncnc32)cc1	-18.2	-0.6	63.5	6.6%	0.0%	22.8%
CCN(CC)CCCN(C(=O)c1ccco1)c1nc(-c2ccc(Cl)cc2)cs1	-96.5*	1.4	16.8	2.1%	1.4%	-54.1%
CN(CC(=O)Nc1ccc(Cl)c(Cl)c1)Cc1nnc(-c2ccc(F)cc2)o1	-63.1*	-1.8	1.4	-9.9%	-0.1%	-27.2%[15.4 µM]
CC(C)(C)c1ccc2c(c1)OC(C(=O)N/N=C/c1ccc([N+](=O)[O-])o1)CO2 (stereo not given)	?	-2.0	-97.8*	-2.6%	-2.8%	2.3%
CC(C)c1nc(SCC(=O)N2CC(=O)Nc3ccccc32)c2ccccc2n1	-1.7	-8.5	12.9	-43.1%	10.0%	5.6%[15.4 µM]
CC1CCN(C(=O)Nc2ccc3nc(-c4ccco4)c(-c4ccco4)nc3c2)CC1	·	·	-16.3	·	·	·
COC(=O)c1c(N)n(-c2ccc(NC(C)=O)cc2)c2nc3ccccc3nc12	-12.1	-30.5*	33.5	-4.5%	1.2%	15.6%
CC(=O)c1ccc(N(C)C)cc1	-12.3	-1.1	9.0	-11.1%	-0.2%	-76.2%
Cc1ccc(S(=O)(=O)N(C)CCN(C)c2nc(-c3cccs3)nc3ccccc23)cc1	·	·	10.1	·	·	·
SMILES	RXFP1 antagonist	Coupling enz	Giardia killer	gsp antagonist	RXFP1 ag	gsp ag
CC(=Nc1ccccc1N)c1c(C)cc(=O)n(O)c1O	·	-30.4*!	·	·	·	·
Cc1c(C(=O)N2CCOCC2)sc(NC(=O)c2ccc([N+](=O)[O-])cc2)c1C#N	3.2	4.7	3.4	35.5µM*	-4.5%	19.4%[15.4 µM]
CCCCn1c(NC(=O)c2ccccc2)c(C#N)c2nc3ccccc3nc21	-9.2	-53.2*	6.7	?	5.8%	1.9%
COc1cc(NC(=O)CSc2ncnc3c2cnn3Cc2ccccc2)cc(OC)c1	-0.5	2.5	40.6	-3.8%	2.5%	7.9%
Cc1ccc(N=C2NC(=O)/C(=C/C=C/c3ccco3)S2)cc1	-67.2*	-0.7	2.4	-10.6%	2.3%	30.3%
CNC(=O)c1nnsc1S(=O)(=O)c1ccc(Cl)cc1	-82.8*	0.8	-8.4	-1.1%	-2.8%	1.4%
C=CCc1cccc(/C=N/NC(=O)CN2CCN(Cc3ccccc3)CC2)c1O	·	-0.8	·	·	·	·
O=C(N/N=C/c1ccc([N+](=O)[O-])o1)c1ccc2c(c1)OCO2	-3.9	-3.1	-91.4*	-7.8%	4.0%	?
CN1C=CC2=C(C#N)C(N)C(C#N)(C#N)[C@H](c3ccccc3)[C@H]2C1 (stereo not given in full)	-8.0	-30.0*	-1.1	?	-0.5%	0.6%
N#C/C(=C\c1cccc(Oc2ccccc2)c1)C(=O)N1CCOCC1	-101.8*	4.0	10.1	1.4%	-0.5%	12.4%[15.4 µM]
CC(C)c1nnc(NC(=O)CCC(=O)N2CCN(c3ccc(Cl)cc3)CC2)s1	-66.6*	·	-15.5	-3.4%	-0.8%	?
COCCn1c(SCC(=O)N2CCC(C)CC2)nc2c(c1=O)SCC2	-6.7	·	-11.3	-2.9%	0.4%	-30.7%
CCN(CC)C(=O)C1CN2CCc3cc(OC)c(OC)cc3C2CC1OC(C)=O (stereo not given)	-3.8	·	·	·	·	·
O=C(N/N=C\c1ccc(-c2ccc([N+](=O)[O-])cc2)o1)c1ccc2c(c1)OCO2	·	3.2	19.2	2.8%	-2.6%	-13.7%
CCOCCCNC(=O)c1ccc(-n2c(=S)[nH]c3ccccc3c2=O)cc1	-89.7*	1.6	10.3	-57.8%	-1.4%	5.5%[15.4 µM]
Cc1ccc(NC(=S)Nc2ccc3cn[nH]c3c2)cc1	-2.1	-8.3	-3.0	-0.5%	3.7%	4.6%[15.4 µM]
Cc1ccc(NC(=O)Nc2cc(S(C)(=O)=O)ccc2Cl)cc1	-12.1	-13.5	-8.2	0.9%	4.8%	-11.2%[15.4 µM]
CCC(=O)N(CC)C1=C(O)c2ccccc2C(=O)C1=O	7.1	-60.9*	5.8	9.0%	-5.4%	-50.6%
COc1cc2cnc(-c3ccccc3)c(-c3ccc(C(F)(F)F)cc3)c2cc1OC	·	·	-23.0	-17.6%	2.4%	0.4%
CC(C)CCN1CCc2nc(-c3ccccc3)c3c(c2C1)COC(C)C3 (stereo not given)	·	-3.5	·	·	·	·

Screening data (PubChem)
